MEKK2mut PB1 HTS: signal of MEK5 binding to mutant human MEKK2 PB1 domain | bead flow cytometry, Alexa488-MEK5 binding to MEKK2 mutant | percent response, % at 10 µM | actives 0.35% (n = 290,000) | AID 1530; in the data active means percent response above about 24%, passing the limit was not always enough
MEKK2 WT-MEK5: raises or lowers MEK5 binding to wildtype human MEKK2 PB1 domain; Q9Y2U5; bead flow cytometry, Alexa488-MEK5 binding to MEKK2 WT; actives lie on both sides; binding response (% of control), % at 10 µM; actives 1.1% (n = 290,000); AID 1531; in the data active means binding response below about 67% or above about 130%
MEKK3 PB1 HTS: MEKK3-MEK5 PB1 interaction, increase or decrease; bead-based flow cytometry, Alexa488-MEK5 binding to MEKK3; actives lie on both sides; 0 = blocked by unlabeled MEK5, 100 = vehicle; binding response (% of control), % at 10 µM; actives 1.4% (n = 290,000); AID 1529;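 active means binding response more than 3 SD above or below the average of its plate-row segment, actives on both sides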;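 further: Alexa488 bead fluorescence after subtracting the streptavidin-only scavenger bead signal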
Target sequence (Q99759 whole entry, looked up): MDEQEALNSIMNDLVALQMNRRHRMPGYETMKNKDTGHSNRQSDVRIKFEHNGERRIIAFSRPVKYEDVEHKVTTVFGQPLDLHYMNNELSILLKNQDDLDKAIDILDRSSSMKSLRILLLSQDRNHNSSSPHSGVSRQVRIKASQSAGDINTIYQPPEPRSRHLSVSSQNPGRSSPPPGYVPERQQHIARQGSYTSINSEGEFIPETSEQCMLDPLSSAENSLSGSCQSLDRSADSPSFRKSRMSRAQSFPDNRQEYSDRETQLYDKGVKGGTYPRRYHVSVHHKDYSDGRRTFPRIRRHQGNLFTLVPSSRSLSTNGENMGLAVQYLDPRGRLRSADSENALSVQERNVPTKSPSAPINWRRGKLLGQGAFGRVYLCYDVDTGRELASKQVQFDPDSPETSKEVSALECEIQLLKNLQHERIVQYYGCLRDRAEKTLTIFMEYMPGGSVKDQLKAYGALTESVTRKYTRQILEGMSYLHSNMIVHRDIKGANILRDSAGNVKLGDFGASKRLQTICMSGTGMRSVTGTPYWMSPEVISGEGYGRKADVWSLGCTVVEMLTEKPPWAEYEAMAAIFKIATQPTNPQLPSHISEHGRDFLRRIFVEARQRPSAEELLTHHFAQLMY
GRK2 aptamer HTS: blocks RNA aptamer binding to human GRK2; P25098; bead flow cytometry, FAM-aptamer displacement from GRK2; inhibition of aptamer binding, % at 10 µM; actives 0.59% (n = 330,000); AID 488847;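 active means inhibition of aptamer binding above 40%, roughly 3 SD of noise, on plates passing a quality check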;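 further: median bead fluorescence of bound FAM aptamer so fluorescent compounds give negative values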
MEKK2wt confirm: raises or lowers MEK5 binding to wildtype human MEKK2, retest; shares compounds with MEKK3 PB1 HTS; bead flow cytometry, Alexa488-MEK5 binding to MEKK2 WT; actives lie on both sides; binding response (% of control), % at 10 µM; actives 2.4% (n = 5,900); AID 1892; in the data active means binding response below about 16% or above about 210%; inactive means in between
MEKK2mut-MEK5: signal of MEK5 binding to mutant human MEKK2, retest. shares compounds with MEKK3 PB1 HTS. bead flow cytometry, Alexa488-MEK5 binding to MEKK2 mutant. percent response, % at 10 µM. actives 2% (n = 5,900). AID 1893; in the data active means percent response mostly above about 71%, no sharp cut-off; inactive means mostly below about 38%;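 further: higher means compound restores mutant binding toward wildtype level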
MEKK3 confirm: confirmation of inhibitors of MEK5 binding to human MEKK3. binding response (% of control), % at 10 µM. AID 1894. bead flow cytometry, Alexa488-MEK5 binding to MEKK3; hits give low values. actives 1.8% (n = 5,900). shares compounds with MEKK3 PB1 HTS;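 active means binding response below 72% of control, or above a set upper limit, though filed actives all read lower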;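 further: 100% = DMSO only wells and 0% = binding blocked by excess unlabeled MEK5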
* hit, by the source's call; · = not tested or not shown; [ ] = dose if it differs, or a comment. This is a sample that favours compounds with a hit; in the whole collection about 2.5% have one here.

SMILES	MEKK2mut PB1 HTS	MEKK2 WT-MEK5	MEKK3 PB1 HTS	GRK2 aptamer HTS	MEKK2wt confirm	MEKK2mut-MEK5	MEKK3 confirm
NS(=O)(=O)c1ccc(-n2nc(C(=O)O)cc2-c2ccc(Cl)cc2)cc1	-1	95	107	0	·	·	·
COc1cccc2c1Oc1ncccc1N(C(=O)CCC(=O)NCc1ccccc1Cl)C2	4	101	98	1	·	·	·
CN1CCN(CCCNC(=O)c2ccc(/C=C3/Sc4ccccc4N(Cc4cccc(Cl)c4)C3=O)cc2)CC1	65*	224*	108	·	209*	73*	110
COC(C(=O)Nc1ccnn1C1CCN(C(=O)c2ccc(C)cc2)CC1)c1ccccc1 (stereo not drawn)	4	99	100	3	·	·	·
Cc1ccc[n+](CC(=O)Nc2c(Cl)cc(Cl)cc2Cl)c1	-13	68	68*[inhibitor]	2	100	-3	98
Cc1cc(C(=O)Nc2ncn[nH]2)ccc1[N+](=O)[O-]	-1	91	73*[inhibitor]	0	109	7	105
O=C(Cc1ccc([N+](=O)[O-])cc1)Nc1nnc(C2CC2)s1	1	107	171*	0	104	-1	101
O=C(NCC(O)COc1ccc([N+](=O)[O-])cc1)Nc1ccccc1 (stereo not drawn)	-14	94	92	0	·	·	·
Cc1cn(CCC(=O)Nc2ccc(N3CCOCC3)cc2)c2ccccc12	27	129	128*	0	102	-6	100
COc1cc(C2C(C#N)=C(N)Oc3cc(O)ccc32)cc(OC)c1OC (stereo not drawn)	-21	13*[inhibitor]	10*[inhibitor]	4	95	-3	99
CCCCNC(=O)CCCCCNS(=O)(=O)c1ccc(OC)cc1	5	103	103	0	·	·	·
CCN(CC)c1ccc(/C=C/C(=O)c2ccc(Br)cc2)cc1	431*	344*	111	2	82	-40	87
NCC(c1ccc(Cl)cc1Cl)c1c[nH]c2ccccc12 (stereo not drawn)	19	141*	109	0	137	23	105
Cc1ccc(C(=O)NCc2ccncc2)cc1S(=O)(=O)Nc1cccc(C)c1C	7	106	101	2	·	·	·
COc1ccc(NC(=O)N(Cc2cc3cc(C)ccc3[nH]c2=O)CC2CCCO2)cc1 (stereo not drawn)	30	119	130*	0	-4.0*[inhibitor]	-2	86
CN(CCOc1ccc(-c2ccn(S(=O)(=O)c3cccc4ccccc34)n2)cc1)c1ccccn1	-16	2.0*[inhibitor]	1.0*[inhibitor]	0	100	0	105
Cc1ccc(NC(=O)CCC(=O)OCC(=O)c2ccc(Oc3ccc([N+](=O)[O-])cc3)cc2)cc1	0	108	144*	0	101	1	104
NC(=NCCCCCCN=C(N)/N=C(\N)Nc1ccc(Cl)cc1)/N=C(\N)Nc1ccc(Cl)cc1	96*	345*	113	0	268*	121*	113
CC(C)(C)n1nnnc1C(c1cccs1)N(Cc1ccccc1)Cc1cccnc1 (stereo not drawn)	1	105	105	8	·	·	·
COc1ncnc2c1sc1nc(-c3ccccc3)c3c(c12)CCCC3	0	107	146*	5	96	-3	102
Cc1ccc(/C=N/n2c(-c3ccc(Cl)cc3)n[nH]c2=S)o1	0	99	106	1	·	·	·
N#Cc1ccccc1OCC(=O)NC1CCCCC1	·	·	·	0	·	·	·
COc1ccc(C2(CCN)CC(C)N(C)CC2C)cc1 (stereo not drawn)	8	114	102	0	·	·	·
CC(=O)Nc1sc2c(c1C(N)=O)CCN(Cc1ccccc1)C2	18	114	126	1	·	·	·
C#CCOCCOCCOCCNc1nc(N2CCN(C(=O)[C@H](Cc3cc4ccccc4[nH]3)n3cc([C@@H](N)C(C)CC)nn3)CC2)nc(N2CCN(C(=O)[C@H](CCCCN)n3cc([C@@H](N)CO)nn3)CC2)n1 (stereo partly drawn)	57*	202*	107	·	204	52	108

Screening data deposited in PubChem BioAssay by NMMLSC.
